Out of some 290,000 compounds screened, about 3,100 (1.1%) were called active. Rule as the data show it: active = inhibition above about 16% (passing the limit was not always enough); inactive = the rest. The full list was thinned out, with actives kept by preference.
target: Neuropeptides B/W receptor type 1 (Homo sapiens) (UniProt P48145); test: GPR7 receptor antagonists, primary screen, cell-based, fluorescence, single concentration (AID 1861); details: GPR7-expressing cells, fluorescence antagonist assay; at 4.4 µM; stronger effect = higher value;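 also: cells stimulated with the agonist NPW; 0% = agonist with vehicle and 100% = vehicle without agonist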
Sequence (P48145 whole entry, looked up): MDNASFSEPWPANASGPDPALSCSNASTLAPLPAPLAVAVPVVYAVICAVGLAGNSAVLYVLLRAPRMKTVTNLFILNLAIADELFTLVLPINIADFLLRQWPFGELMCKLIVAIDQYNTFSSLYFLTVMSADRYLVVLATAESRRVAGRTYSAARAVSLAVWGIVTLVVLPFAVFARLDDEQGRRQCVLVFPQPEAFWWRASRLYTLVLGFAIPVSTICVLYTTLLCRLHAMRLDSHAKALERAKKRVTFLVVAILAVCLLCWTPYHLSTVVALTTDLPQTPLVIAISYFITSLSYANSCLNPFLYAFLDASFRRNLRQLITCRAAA

inhibition, active:
COc1cc(OC)cc(C(=O)N[C@H](C(=O)OCC(=O)NC(C)c2ccccc2)C(C)C)c1 (some centres not stated) 34.5%
C=CCNC(=O)COC(=O)c1ccccc1C(=O)N(C)C1CCCCC1 23.4%
Cc1cccc(-c2nc3ccc(C(=O)NCCN4CCN(C)CC4)cc3nc2-c2cccc(C)c2)c1 31.6%
O=C(Nc1ccc2c(c1)OCO2)C1CC(c2c(F)cccc2Cl)=NO1 (configuration not stated) 29%
COc1ccc(NS(=O)(=O)c2ccc(NC(=O)c3ccc(N(C)S(C)(=O)=O)cc3)cc2)cc1 22.9%
CC(C)OCCCNc1ncnc2c1[nH]c1ccc(F)cc12 26.6%
CCCCCCCCCCOC(=O)Cn1c(COc2cccc(OC)c2)[n+](C)c2ccccc21 65%
O=C(Nc1nc(-c2ccc3c(c2)OCO3)cs1)c1ccncc1 31.8%
O=C(Cc1ccc(Cl)cc1)NC(=S)Nc1ccccc1O 80.2%
CS(=O)(=O)N(CC(O)Cn1c2ccccc2c2ccccc21)c1cccc2ccccc12 (configuration not stated) 29%
CCc1ccc2nc(N(CCCN(C)C)C(=O)c3ccc4c(c3)OCCO4)sc2c1 22.4%

inhibition, inactive:
CCN(CC)S(=O)(=O)c1ccc(NC(=O)c2cnc(C)cn2)cc1 -18.4%
O=S(=O)(Nc1ccc2[nH]ncc2c1)c1ccccc1Cl 6.14%
CS(=O)(=O)N(Cc1nc2sc3c(c2c(=O)[nH]1)CCCC3)C1CCCCC1 1.34%
CSCc1ccc(C(=O)Nc2cc(C)cc(C)c2)cc1 3.49%
COC(=O)c1ccc(C(=O)NC2CC(C)(C)Cc3c2cnn3-c2ccc(F)cc2)nc1 (configuration not stated) 18.2%
COc1ccc(S(=O)(=O)NCCc2c[nH]c3ccccc23)cc1OC -6.73%
Cc1cc(C)cc(N(CC(=O)NC2CCCC2)C(=O)CCC(=O)Nc2nccs2)c1 4.8%
COc1ccccc1CN1CCN(C(c2ccccc2)c2ccccc2)CC1 -16.5%
COc1ccc(Nc2ncc(F)c(N3CCOCC3)n2)cc1 -9.42%
CCOC(=O)c1sc(NC(=O)CSc2nnc(-c3ccco3)o2)c(C(=O)OCC)c1C -9.68%
COc1ccc(OCC(O)CNCCNc2nccc(C(F)(F)F)n2)cc1 (configuration not stated) -3.59%
O=C(CSCc1ccc([N+](=O)[O-])cc1)Nc1cccc(C(=O)Nc2ccccc2C(=O)O)c1 -8.22%
CCc1ccc(N(C(=O)c2csnn2)C(C(=O)NC2CCCCC2)c2cccnc2)cc1 (configuration not stated) 16.5%
COc1ccccc1N1CCN(C(=O)c2ccc(NC3=NC4CS(=O)(=O)CC4S3)cc2)CC1 (configuration not stated) -7.21%
CNS(=O)(=O)c1cccc(C(=O)NCC2CCCCC2)c1 5.35%
Cc1ccc(NC(=S)N(Cc2ccco2)C(C)c2cccs2)cc1 (configuration not stated) -21.7%
CC1(C)C(C=C(Cl)Cl)C1C(=O)NC(O)C(=O)c1ccccc1 (configuration not stated) -5.98%
CCCCNC(=O)CSc1nc2ccc(NC(=O)CSc3nnc(COc4ccccc4C)n3C)cc2s1 8.43%
CN(C)S(=O)(=O)c1ccc(C(=O)NCCN=C2NS(=O)(=O)c3ccccc32)cc1 -2.36%
O=C(NCCc1c[nH]c2ccccc12)C1CCN(Cc2ccc(Br)cc2)CC1 6.85%
CCn1c(COc2ccccc2)nnc1SCC(=O)NCc1ccco1 3.08%
N#Cc1c(Cl)nc(-c2cccnc2)nc1-c1ccccc1 4.22%
O=C(CSc1nc2cccnc2n1Cc1ccccc1)N1CCc2ccccc21 -12%
CC(=O)Nc1ccc(Oc2ccc3c(c2)C(=O)NC3=O)cc1 7.14%
CCn1c(C)cc(=O)cc1-c1ccc(Cl)cc1 12.6%
Cc1cc(NC(=O)Nc2c[nH]c(=O)[nH]c2=O)ccc1Br -12.8%
CCOC(=O)c1cnc2ccc(F)cc2c1Nc1ccc2c(c1)OCCO2 -2.1%
CSc1nc2ccc(NC(=O)c3c(F)cccc3F)cc2s1 -5.74%
CCOC(=O)C1=C(C)NC(=S)NC1c1cccs1 (configuration not stated) -3.11%
CCCCSCCCNC(=O)C1CCC(CNS(=O)(=O)c2ccc(NC(C)=O)cc2)CC1 (configuration not stated) 3.79%
CCCCNC(=O)CSc1nc2ccc(NC(=O)CSc3nnc(N)s3)cc2s1 -5.46%
O=C(Nc1ccc(Br)cc1F)C1CC(=O)N(C2CCCCC2)C1 (configuration not stated) -3.95%
CCOc1ccc2nc(N(CCN(C)C)C(=O)c3ccc4ccccc4c3)sc2c1 3%
CCN(CCn1cccn1)Cc1nc(-c2ccc(C(=O)OC)cc2)no1 9.06%
CCn1c(SCc2ccccc2)nc2cc(OC)c(OC)cc2c1=O -30.7%
Cc1ccc(OCC(=O)NC(C)c2ccccc2)c([N+](=O)[O-])n1 (configuration not stated) -17%
O=C1c2ccccc2S(=O)(=O)N1CC(O)Cn1c2ccccc2c2ccccc21 (configuration not stated) 27.4%
Cc1cc(-c2ccccc2)n2nc(C)c(-c3ccccc3)c2n1 -10.5%
Cc1ccc(C(=O)NCC(=O)OCC(=O)NC2CCCCCCC2)cc1 -6.33%
Cc1ccc(Cl)c(NC(=O)CN2CCN(C=O)CC2)c1 2.68%
Cc1cccc(N(C(=O)c2csnn2)C(C(=O)NCc2ccccc2)c2ccncc2)c1 (configuration not stated) -21.8%
CCN(CC)S(=O)(=O)c1ccc(C(=O)N2CCN(C3=NS(=O)(=O)c4ccccc43)CC2)cc1 -4.91%
O=[N+]([O-])c1ccccc1S(=O)(=O)Nc1cccc2cccnc12 -12.1%
COc1ccc(C(=O)CN2C(=O)NC(C)(c3ccc(C)cc3)C2=O)cc1OC (configuration not stated) 22.6%
CCOc1ccc(NC(=O)C2CCN(C(=O)N3CCOc4ccccc43)CC2)cc1 5.19%
COc1ccc2c(CC(=O)OCC(=O)NC(N)=O)coc2c1 -8.77%
Cc1cccc(OCC(=O)NC(=S)Nc2ccccc2N2CCOCC2)c1 -14.9%
CCOc1ccc(C(=O)NC(=S)Nc2ccc(NC(=O)C(C)C)cc2)cc1[N+](=O)[O-] -1.37%
COc1cccc(CNC(=O)C2CCCN(c3ncnc4c3nc3n4CCCCC3)C2)c1 (configuration not stated) 6.2%
O=C(NCCCN1CCCCC1)c1ccc2c(c1)NC(=O)C(N1CCOCC1)S2 (configuration not stated) -14.1%
O=C(NCCCN1CCOCC1)c1cc(-c2ccccc2F)no1 -6.4%

— PubChem BioAssay AID1861 (The Scripps Research Institute Molecular Screening Center, 2009)
